Assay results as given in PubChem BioAssay (EPA / NIEHS).
Where “and” joins values, the source holds several entries; their conditions need not be identical. Identical values can stand only once. Results filed as inconclusive are left out. A structure can be active in one record and inactive in another. Calls of active or inactive are those of the source. How the source made its calls: active means hit-call score of the fitted dose curve at least 0.9, where 1 is the maximum; inconclusive means response in the unintended direction; inactive means score below 0.9.

Tests used:
[1] = target: human Thyroid hormone Receptor beta (TRb), THRB (gene 7068) (UniProt P10828); test: ATG_hTRb_XSP1: Attagene TRANS-FACTORIAL Multi-Species (XSP1) HepG2 Assay for human Thyroid hormone Receptor beta (TRb) (AID 2283808)
Sequence of human Thyroid hormone Receptor beta (TRb), THRB (gene 7068) (P10828 whole entry, looked up, the tested form may be a part): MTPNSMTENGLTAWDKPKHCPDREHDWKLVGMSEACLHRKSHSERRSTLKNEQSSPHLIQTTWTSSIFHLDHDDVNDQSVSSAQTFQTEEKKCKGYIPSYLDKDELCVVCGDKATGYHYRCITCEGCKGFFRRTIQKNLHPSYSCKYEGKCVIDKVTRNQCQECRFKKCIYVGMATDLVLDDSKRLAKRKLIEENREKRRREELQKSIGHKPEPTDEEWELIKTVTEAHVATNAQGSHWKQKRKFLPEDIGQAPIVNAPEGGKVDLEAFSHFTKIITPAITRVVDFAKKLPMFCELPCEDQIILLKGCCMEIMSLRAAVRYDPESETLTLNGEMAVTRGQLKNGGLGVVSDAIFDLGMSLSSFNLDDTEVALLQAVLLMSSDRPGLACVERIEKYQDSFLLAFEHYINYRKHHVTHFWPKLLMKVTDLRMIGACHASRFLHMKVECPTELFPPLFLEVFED
In short: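 HepG2 cells transiently transfected with reporter units driving GAL4-UAS reporters for chimeric NR-Gal4 proteins; 24 h chemical exposure with 3 nM 6-alpha-fluorotestosterone present. Reporter mRNA quantified by RT-PCR and capillary electrophoresis, gain of signal versus DMSO.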

[2] = ATG_XTT_Cytotoxicity_XSP1: Cytotoxicity Assessment in the Attagene TRANS-FACTORIAL Multi-Species (XSP1) HepG2 Assay (AID 2283810)
In short: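 XTT viability readout taken at 24 hours post-dosing in HepG2 liver cells co-treated with 3 nM 6-alpha-fluorotestosterone. Signal loss relative to DMSO controls reflects cytotoxicity.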

[3] = ATG_M_06_XSP2: Attagene TRANS-FACTORIAL Multi-Species (XSP2) HepG2 Assay for M06 Transcription Factor (Internal Marker) (AID 2283811);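 further: hits are increases in signal above the DMSO baseline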
In short: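 HepG2, multiplexed reporter transfection; 24 h dosing; AR stimulated with 3 nM 6-alpha-fluorotestosterone + 1.5 nM norgestrel; RNA → RT-PCR → 6-FAM primer extension → HpaI → CE. Positive direction vs DMSO.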

[4] = tested on: frog Estrogen Receptor (ER), gene 398734; test: ATG_frER1_XSP2: Attagene TRANS-FACTORIAL Multi-Species (XSP2) HepG2 Assay for frog Estrogen Receptor (ER) (AID 2283821);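 further: hits raise reporter mRNA above DMSO baseline so potency means agonist or activator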
In short: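 Steps: transfect HepG2 with multiple reporter transcription units; treat with chemical for 24 h; isolate RNA, reverse-transcribe, PCR-amplify, label with 6-FAM, digest with HpaI; resolve fragments by capillary electrophoresis. Signal is scored against DMSO.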

[5] = tested on: frog Estrogen Receptor (ER2), gene 100174814; test: ATG_frER2_XSP2: Attagene TRANS-FACTORIAL Multi-Species (XSP2) HepG2 Assay for frog Estrogen Receptor (ER2) (AID 2283828)
In short: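 Multiplexed transactivation in HepG2: frog estrogen receptor fused to Gal4 drives a UAS reporter. Signal is reporter mRNA after 24 h treatment.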

[6] = tested on: turtle Estrogen Receptor (ERa), gene 101933533; test: ATG_trERa_XSP2: Attagene TRANS-FACTORIAL Multi-Species (XSP2) HepG2 Assay for turtle Estrogen Receptor (ERa) (AID 2283812);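 further: human HepG2 liver cells transiently expressing turtle ERa-Gal4 chimeric receptor; actives raise reporter signal above DMSO so AC50 reflects agonist activity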
In short: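 HepG2 cells transiently transfected with GAL4-UAS reporter units expressing turtle ERa-Gal4 chimera. Reporter mRNA measured after 24 h dosing by RT-PCR, fluorescent labelling and capillary electrophoresis; gain of signal fitted versus DMSO.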

[7] = target: GAL4 Transcription Factor (Internal Marker), GAL4 (gene 855828) (UniProt P04386); test: ATG_GAL4_XSP2: Attagene TRANS-FACTORIAL Multi-Species (XSP2) HepG2 Assay for GAL4 Transcription Factor (Internal Marker) (AID 2283814);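 further: GAL4 reporter mRNA background control in MRTU transfected cells not a receptor target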
Sequence of GAL4 Transcription Factor (Internal Marker), GAL4 (gene 855828) (P04386 whole entry, looked up, the tested form may be a part): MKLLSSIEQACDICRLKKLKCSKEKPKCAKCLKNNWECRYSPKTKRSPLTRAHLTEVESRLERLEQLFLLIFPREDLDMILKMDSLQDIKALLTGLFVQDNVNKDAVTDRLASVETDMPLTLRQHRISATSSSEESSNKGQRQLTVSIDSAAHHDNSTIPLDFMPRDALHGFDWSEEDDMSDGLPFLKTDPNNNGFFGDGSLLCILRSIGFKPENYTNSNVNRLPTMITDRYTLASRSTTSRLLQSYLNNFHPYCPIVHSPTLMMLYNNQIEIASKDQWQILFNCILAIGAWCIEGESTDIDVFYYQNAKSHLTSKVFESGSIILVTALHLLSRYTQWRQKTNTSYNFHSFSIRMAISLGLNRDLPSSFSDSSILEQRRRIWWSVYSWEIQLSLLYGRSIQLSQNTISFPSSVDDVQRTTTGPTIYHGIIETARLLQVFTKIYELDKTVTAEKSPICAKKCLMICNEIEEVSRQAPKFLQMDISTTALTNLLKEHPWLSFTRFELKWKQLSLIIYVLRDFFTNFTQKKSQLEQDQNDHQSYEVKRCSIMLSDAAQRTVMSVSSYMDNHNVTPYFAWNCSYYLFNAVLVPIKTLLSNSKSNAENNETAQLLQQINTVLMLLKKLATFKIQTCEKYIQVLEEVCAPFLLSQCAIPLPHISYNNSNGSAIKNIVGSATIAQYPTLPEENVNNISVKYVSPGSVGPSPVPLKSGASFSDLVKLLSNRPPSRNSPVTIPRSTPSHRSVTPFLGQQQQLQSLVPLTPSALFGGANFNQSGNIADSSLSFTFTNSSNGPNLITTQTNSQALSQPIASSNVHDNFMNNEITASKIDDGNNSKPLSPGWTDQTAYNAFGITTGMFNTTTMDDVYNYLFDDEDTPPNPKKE
In short: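 HepG2 cells transiently transfected with GAL4-UAS reporter units, stimulated with 3 nM 6-alpha-fluorotestosterone plus 1.5 nM norgestrel, dosed 24 h. Reporter mRNA by RT-PCR/capillary electrophoresis; gain-of-signal fit versus DMSO, background control.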

[8] = tested on: turtle Androgen Receptor (AR), gene 101947425; test: ATG_trAR_XSP2: Attagene TRANS-FACTORIAL Multi-Species (XSP2) HepG2 Assay for turtle Androgen Receptor (AR) (AID 2283815);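 on AC50: potency for gain of reporter signal meaning activation above DMSO baseline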
In short: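 HepG2 cells transiently transfected with GAL4-UAS reporter units for chimeric NR-Gal4 receptors; 24 h dosing in presence of 3 nM 6-alpha-fluorotestosterone and 1.5 nM norgestrel. Reporter mRNA by RT-PCR and capillary electrophoresis, gain of signal versus DMSO.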

[9] = target: zebrafish Estrogen Receptor (ER1), esr1 (gene 259252) (UniProt P57717); test: ATG_zfER1_XSP2: Attagene TRANS-FACTORIAL Multi-Species (XSP2) HepG2 Assay for zebrafish Estrogen Receptor (ER1) (AID 2283816)
Sequence of zebrafish Estrogen Receptor (ER1), esr1 (gene 259252) (P57717 whole entry, looked up, the tested form may be a part): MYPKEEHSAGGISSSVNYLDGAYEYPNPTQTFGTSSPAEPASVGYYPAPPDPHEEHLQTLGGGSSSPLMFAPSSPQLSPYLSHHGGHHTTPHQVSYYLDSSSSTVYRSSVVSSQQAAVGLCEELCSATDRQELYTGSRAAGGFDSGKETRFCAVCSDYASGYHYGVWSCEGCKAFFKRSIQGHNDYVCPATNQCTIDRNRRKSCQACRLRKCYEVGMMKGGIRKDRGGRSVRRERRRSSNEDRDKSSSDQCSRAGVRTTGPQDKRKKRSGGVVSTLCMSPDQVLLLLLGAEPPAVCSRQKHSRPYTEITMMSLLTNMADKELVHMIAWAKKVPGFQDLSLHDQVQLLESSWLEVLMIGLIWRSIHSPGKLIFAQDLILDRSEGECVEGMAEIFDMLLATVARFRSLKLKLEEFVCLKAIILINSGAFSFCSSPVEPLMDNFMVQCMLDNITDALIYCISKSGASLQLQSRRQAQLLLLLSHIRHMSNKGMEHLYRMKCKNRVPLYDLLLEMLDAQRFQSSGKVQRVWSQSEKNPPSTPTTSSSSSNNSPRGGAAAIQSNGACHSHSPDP
In short: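 HepG2 cells transiently transfected with a GAL4-UAS reporter and a chimeric zebrafish ER1-Gal4 construct, dosed 24 h. Reporter mRNA quantified by RT-PCR, labelling, HpaI digestion and capillary electrophoresis, relative to DMSO.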

[10] = target: chicken Estrogen Receptor (ERa), ESR1 (gene 396099) (UniProt P06212); test: ATG_chERa_XSP2: Attagene TRANS-FACTORIAL Multi-Species (XSP2) HepG2 Assay for chicken Estrogen Receptor (ERa) (AID 2283817);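 further: actives raise reporter signal above DMSO so AC50 reflects ER activation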
Sequence of chicken Estrogen Receptor (ERa), ESR1 (gene 396099) (P06212 whole entry, looked up, the tested form may be a part): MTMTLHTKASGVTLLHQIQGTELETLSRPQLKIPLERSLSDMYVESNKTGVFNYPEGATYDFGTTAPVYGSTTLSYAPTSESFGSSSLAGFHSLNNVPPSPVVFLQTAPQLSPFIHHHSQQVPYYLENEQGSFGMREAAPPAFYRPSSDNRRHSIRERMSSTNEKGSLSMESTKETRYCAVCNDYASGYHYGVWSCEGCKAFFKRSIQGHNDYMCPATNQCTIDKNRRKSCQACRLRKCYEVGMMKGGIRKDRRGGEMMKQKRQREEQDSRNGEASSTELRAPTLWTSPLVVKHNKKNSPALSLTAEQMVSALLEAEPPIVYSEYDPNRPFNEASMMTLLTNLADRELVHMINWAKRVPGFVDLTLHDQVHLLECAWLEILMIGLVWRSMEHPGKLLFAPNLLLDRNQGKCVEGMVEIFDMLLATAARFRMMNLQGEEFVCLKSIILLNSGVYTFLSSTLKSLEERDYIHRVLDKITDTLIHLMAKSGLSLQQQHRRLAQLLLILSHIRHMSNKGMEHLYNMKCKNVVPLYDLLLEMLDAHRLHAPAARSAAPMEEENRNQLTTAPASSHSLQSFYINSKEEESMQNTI
In short: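 Transient MRTU transfection of HepG2 → 24 h chemical dosing → TriZol RNA, oligo(dT) RT → PCR, 6-FAM primer extension, HpaI digest → CE quantitation of chicken ERa-Gal4-driven reporter mRNA. Positive direction vs DMSO.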

[11] = tested on: zebrafish Estrogen Receptor (ER2a), gene 317734; test: ATG_zfER2a_XSP2: Attagene TRANS-FACTORIAL Multi-Species (XSP2) HepG2 Assay for zebrafish Estrogen Receptor (ER2a) (AID 2283818);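 further: hits raise reporter mRNA so AC50 reflects activation of zebrafish ER2a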
In short: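 HepG2 cells transiently transfected with GAL4-UAS reporter units and chimeric zebrafish ER2a-Gal4, exposed 24 h; medium contains 3 nM 6-alpha-fluorotestosterone and 1.5 nM norgestrel. Reporter mRNA quantified by RT-PCR, HpaI digestion, capillary electrophoresis; gain versus DMSO.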

[12] = tested on: chicken Androgen Receptor (AR), gene 422165; test: ATG_chAR_XSP2: Attagene TRANS-FACTORIAL Multi-Species (XSP2) HepG2 Assay for chicken Androgen Receptor (AR) (AID 2283819);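 further: hits raise reporter mRNA above DMSO so potency is for activation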
In short: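 HepG2 cells transiently transfected with chicken AR–GAL4 chimeric reporter constructs, stimulated with 3 nM 6-alpha-fluorotestosterone plus 1.5 nM norgestrel, dosed 24 h. Reporter mRNA quantified by RT-PCR and capillary electrophoresis; gain of signal fitted versus DMSO.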

[13] = ATG_M_19_XSP2: Attagene TRANS-FACTORIAL Multi-Species (XSP2) HepG2 Assay for M32 Transcription Factor (Internal Marker) (AID 2283822)
In short: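 Internal background marker in a multi-species nuclear receptor TRANS panel: transfected HepG2 cells exposed 24 h, with 3 nM 6-alpha-fluorotestosterone and 1.5 nM norgestrel present. Readout is RT-PCR of reporter transcripts resolved by capillary electrophoresis, gain-of-signal versus DMSO.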

[14] = tested on: zebrafish Estrogen Receptor (ER2b), gene 317733; test: ATG_zfER2b_XSP2: Attagene TRANS-FACTORIAL Multi-Species (XSP2) HepG2 Assay for zebrafish Estrogen Receptor (ER2b) (AID 2283823);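 further: fitted upward as reporter gain over DMSO so potency reflects activation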
In short: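 HepG2 human liver cells transiently transfected with multiplexed GAL4-UAS reporter units expressing chimeric NR-Gal4 proteins; compounds dosed for 24 h. Reporter mRNA quantified by RT-PCR, 6-FAM labelling and capillary electrophoresis; gain-of-signal fitted against DMSO baseline.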

[15] = tested on: frog Androgen Receptor (AR), gene 399456; test: ATG_frAR_XSP2: Attagene TRANS-FACTORIAL Multi-Species (XSP2) HepG2 Assay for frog Androgen Receptor (AR) (AID 2283824);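 further: actives raise reporter signal above DMSO so AC50 reflects agonist-like induction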
In short: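 HepG2 cells transiently transfected with GAL4-UAS reporter units and frog (Xenopus laevis) AR-Gal4 chimera; reporter mRNA measured 24 h after dosing by RT-PCR and capillary electrophoresis. Gain of signal fitted relative to DMSO baseline.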

[16] = target: Peroxisome proliferator-activated receptor gamma (Homo sapiens) (UniProt P37231); test: ATG_hPPARg_XSP2: Attagene TRANS-FACTORIAL Multi-Species (XSP2) HepG2 Assay for human Peroxisome Proliferator-activated Receptor gamma (PPARg) (AID 2283829);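 further: actives raise reporter mRNA above DMSO so AC50 reflects PPARg activation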
Sequence of Peroxisome proliferator-activated receptor gamma (Homo sapiens) (P37231 whole entry, looked up, the tested form may be a part): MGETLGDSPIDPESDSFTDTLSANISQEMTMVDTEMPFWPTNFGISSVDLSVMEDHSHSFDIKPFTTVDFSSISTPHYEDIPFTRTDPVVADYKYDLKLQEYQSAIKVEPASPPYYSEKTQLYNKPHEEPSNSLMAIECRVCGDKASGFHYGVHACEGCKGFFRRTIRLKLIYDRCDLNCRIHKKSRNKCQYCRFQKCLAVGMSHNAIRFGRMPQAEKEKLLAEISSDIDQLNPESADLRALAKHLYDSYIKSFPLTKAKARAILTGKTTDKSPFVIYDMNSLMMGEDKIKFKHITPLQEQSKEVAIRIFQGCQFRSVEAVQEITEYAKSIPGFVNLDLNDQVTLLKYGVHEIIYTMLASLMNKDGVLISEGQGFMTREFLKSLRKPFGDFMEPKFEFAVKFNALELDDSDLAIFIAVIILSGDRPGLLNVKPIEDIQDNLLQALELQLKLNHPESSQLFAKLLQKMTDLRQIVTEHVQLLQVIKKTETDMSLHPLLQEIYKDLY
In short: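 Reporter transcripts were measured by RT-PCR, fluorescent labeling, HpaI digestion and capillary electrophoresis, relative to DMSO, 24 h post-dosing. Transiently transfected HepG2 expressed NR-Gal4 chimeras regulating GAL4-UAS reporters; medium contained 3 nM 6-alpha-fluorotestosterone plus 1.5 nM norgestrel.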

[17] = target: Estrogen receptor beta (Homo sapiens) (UniProt Q92731); test: ATG_hERb_XSP2: Attagene TRANS-FACTORIAL Multi-Species (XSP2) HepG2 Assay for human Estrogen Receptor (ERb) (AID 2283813);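 further: actives raise reporter mRNA above DMSO so AC50 reflects agonist induction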
Sequence of Estrogen receptor beta (Homo sapiens) (Q92731 whole entry, looked up, the tested form may be a part): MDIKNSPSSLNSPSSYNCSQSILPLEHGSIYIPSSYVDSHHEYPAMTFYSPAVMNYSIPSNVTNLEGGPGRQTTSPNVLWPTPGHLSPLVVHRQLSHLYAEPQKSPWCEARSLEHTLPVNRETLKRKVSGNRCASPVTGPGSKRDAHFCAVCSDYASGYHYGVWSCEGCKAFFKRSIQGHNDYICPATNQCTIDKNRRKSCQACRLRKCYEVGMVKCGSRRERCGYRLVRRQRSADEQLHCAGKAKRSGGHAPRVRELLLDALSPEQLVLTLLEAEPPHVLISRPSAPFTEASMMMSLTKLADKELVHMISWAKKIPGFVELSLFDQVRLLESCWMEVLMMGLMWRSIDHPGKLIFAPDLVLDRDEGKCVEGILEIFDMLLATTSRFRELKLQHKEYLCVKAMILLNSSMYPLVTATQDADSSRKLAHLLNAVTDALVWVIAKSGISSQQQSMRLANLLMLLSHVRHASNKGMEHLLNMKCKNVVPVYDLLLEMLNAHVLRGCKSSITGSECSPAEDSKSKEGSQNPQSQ
In short: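 HepG2 cells transiently transfected with GAL4-UAS reporter units and chimeric human ERb-Gal4, 24 h exposure. Reporter mRNA quantified by RT-PCR with FAM labelling, HpaI digestion and capillary electrophoresis; gain of signal versus DMSO.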

[18] = tested on: zebrafish Androgen Receptor (AR), gene 100005148; test: ATG_zfAR_XSP2: Attagene TRANS-FACTORIAL Multi-Species (XSP2) HepG2 Assay for zebrafish Androgen Receptor (AR) (AID 2283825);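 further: hits raise reporter mRNA above DMSO so AC50 reflects agonist-type gain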
In short: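 Zebrafish AR–GAL4 chimera transiently expressed with GAL4-UAS reporter in HepG2 cells, co-stimulated with 3 nM 6-alpha-fluorotestosterone and 1.5 nM norgestrel; 24 h dosing, reporter mRNA read by RT-PCR/capillary electrophoresis versus DMSO.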

[19] = target: zebrafish Thyroid Hormone Receptor beta (TRb), thrb (gene 30607) (UniProt Q9PVE4); test: ATG_zfTRb_XSP1: Attagene TRANS-FACTORIAL Multi-Species (XSP1) HepG2 Assay for zebrafish Thyroid Hormone Receptor beta (TRb) (AID 2283809)
Sequence of zebrafish Thyroid Hormone Receptor beta (TRb), thrb (gene 30607) (Q9PVE4 whole entry, looked up, the tested form may be a part): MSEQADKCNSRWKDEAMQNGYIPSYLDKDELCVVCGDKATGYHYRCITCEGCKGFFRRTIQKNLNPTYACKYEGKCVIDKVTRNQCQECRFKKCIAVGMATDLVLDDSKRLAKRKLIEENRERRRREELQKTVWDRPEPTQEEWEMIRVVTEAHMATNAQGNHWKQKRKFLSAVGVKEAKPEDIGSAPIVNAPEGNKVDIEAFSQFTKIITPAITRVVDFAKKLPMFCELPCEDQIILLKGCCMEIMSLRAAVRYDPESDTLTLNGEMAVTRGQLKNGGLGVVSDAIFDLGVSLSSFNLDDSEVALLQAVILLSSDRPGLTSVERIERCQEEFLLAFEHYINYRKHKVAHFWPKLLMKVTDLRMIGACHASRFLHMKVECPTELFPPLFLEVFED
In short: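 HepG2 cells transiently transfected with multiplexed GAL4-UAS reporter units expressing chimeric zebrafish TRb–Gal4. Dosed 24 h with 3 nM 6-alpha-fluorotestosterone present; reporter mRNA measured by RT-PCR, HpaI digestion and capillary electrophoresis; gain of signal versus DMSO.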

[20] = target: human Androgen Receptor (AR), AR (gene 367) (UniProt P10275); test: ATG_hAR_XSP2: Attagene TRANS-FACTORIAL Multi-Species (XSP2) HepG2 Assay for human Androgen Receptor (AR) (AID 2283820)
Sequence of human Androgen Receptor (AR), AR (gene 367) (P10275 whole entry, looked up, the tested form may be a part): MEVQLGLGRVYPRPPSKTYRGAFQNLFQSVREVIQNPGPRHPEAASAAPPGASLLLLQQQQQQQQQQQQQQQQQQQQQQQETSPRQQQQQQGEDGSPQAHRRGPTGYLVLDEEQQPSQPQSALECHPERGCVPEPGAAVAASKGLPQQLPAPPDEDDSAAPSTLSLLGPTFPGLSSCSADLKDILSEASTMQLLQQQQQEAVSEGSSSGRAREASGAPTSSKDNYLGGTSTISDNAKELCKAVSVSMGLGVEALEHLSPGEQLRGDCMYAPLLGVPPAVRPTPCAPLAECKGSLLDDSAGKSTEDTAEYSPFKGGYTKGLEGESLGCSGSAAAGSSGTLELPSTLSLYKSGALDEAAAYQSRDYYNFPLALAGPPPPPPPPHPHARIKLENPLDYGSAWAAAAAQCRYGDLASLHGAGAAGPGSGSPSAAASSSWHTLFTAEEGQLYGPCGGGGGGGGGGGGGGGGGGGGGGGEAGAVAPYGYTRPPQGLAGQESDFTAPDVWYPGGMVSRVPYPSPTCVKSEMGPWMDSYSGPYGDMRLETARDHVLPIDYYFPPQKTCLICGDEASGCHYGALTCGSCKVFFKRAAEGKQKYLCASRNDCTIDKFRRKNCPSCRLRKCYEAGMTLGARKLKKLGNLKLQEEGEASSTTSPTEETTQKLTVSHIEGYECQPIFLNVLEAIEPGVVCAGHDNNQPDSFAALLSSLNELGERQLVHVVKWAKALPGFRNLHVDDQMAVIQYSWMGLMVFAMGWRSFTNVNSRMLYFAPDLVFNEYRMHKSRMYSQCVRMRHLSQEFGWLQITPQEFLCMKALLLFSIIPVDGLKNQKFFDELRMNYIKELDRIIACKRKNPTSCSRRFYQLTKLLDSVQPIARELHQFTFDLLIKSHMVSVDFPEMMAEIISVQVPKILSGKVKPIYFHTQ
In short: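 HepG2 cells transiently transfected with GAL4-UAS reporter units driven by chimeric NR-Gal4 proteins, stimulated with 3 nM 6-alpha-fluorotestosterone plus 1.5 nM norgestrel. Reporter mRNA quantified 24 h after dosing by RT-PCR and capillary electrophoresis; gain-of-signal versus DMSO.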

Measured: AC50

CN(CCOc1ccc(CC2SC(=O)NC2=O)cc1)c1ccccn1 (stereo not drawn)
inactive: [1] | [2] | [3] | [4] | [5]

CCCCCCCCCCCCN
active: [6] 44.3 µM | [10] 48.3 µM | [11] 46.7 µM | [5] 55.1 µM | [16] 30 µM and 11.9 µM
inactive: [7] | [8] | [9] | [11] | [12] | [4] | [13] | [14] | [15]

O=C(Oc1ccccc1)c1ccc(O)cc1
inactive: [6] | [17] | [7] | [8] | [9] | [10] | [12] | [4] | [13] | [15] | [18] | [16]
active: [6] 30.6 µM | [17] 6.15 µM | [9] 58.3 µM | [10] 27.8 µM | [11] 63.9 µM and 27.7 µM | [4] 27.2 µM | [14] 51.2 µM and 4.93 µM | [5] 72.4 µM and 4.8 µM | [16] 100 µM

CN(C)C(=N)N=C(N)N
inactive: [19] | [2] | [7] | [8] | [11] | [12] | [13] | [14] | [18] | [5] | [16]

O=c1cc(-c2ccccc2)oc2cc(O)cc(O)c12
active: [6] 9.68 µM and 2.6 µM | [17] 42.2 µM and 2.03 µM | [8] 1.41 µM | [9] 6.38 µM | [10] 7.18 µM and 2.51 µM | [11] 6.82 µM and 2.26 µM | [12] 1.51 µM | [20] 23.8 µM | [14] 14.2 µM and 5.28 µM | [15] 1.19 µM | [5] 4.67 µM and 2.26 µM
inactive: [3] | [9] | [12] | [20] | [4] | [15]
